From PubChem BioAssay
The list is not random: actives were taken first. Their share in the collection is about 9.4%.
Pf growth 96h = P. falciparum growth inhibition at 96 hours | P. falciparum luciferase reporter growth, 96 h | AID 504834 | actives 6.9% (n = 320,000) | Potency, µM (doses to about 28.7 µM), inactives show at the highest dose activity change, negative = inhibition, actives largely listed as inhibitors; note: % is set by controls: 0 for no effect and ±100 for the full control effect
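Compounds incubated with erythrocytes infected by luciferase-expressing P. falciparum (2% hematocrit, 0.05% parasitemia final) for 96 hours, 37 C in 5% CO2. Growth inhibition scored as decreased luciferase luminescence.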
AMA1-RON2 inh = disrupts binding of P. falciparum AMA1 to RON2 | actives 0.2% (n = 360,000) | AlphaScreen AMA1-biotinylated RON2 peptide binding | Potency, µM (doses to about 58.2 µM), inactives show at the top dose activity change, negative = inhibition, most hits filed as inhibitors | AID 720542;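 note: 0% = vehicle wells and -100% = peptide control; nearly all actives have a fitted effect of over 45% in size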
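AMA1 (3D7) with his tag at 25 nM final met compounds first, then biotinylated RON2 peptide at 25 nM; detection used donor plus acceptor beads, 10 µg/mL apiece, read by AlphaScreen after 30 min at room temperature.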
Pf growth 48h = inhibits P. falciparum growth in the first generation, 48 h. P. falciparum luciferase growth in erythrocytes, 48 h. Potency, µM (titrated, usually from 28.7 µM), without a hit: top-dose activity change, negative = inhibition, hits mostly inhibitors. actives 5.9% (n = 310,000). AID 504832; note: % is set by controls: 0 for no effect and ±100 for the full control effect
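Read-out is firefly luciferase luminescence from an integrated reporter in P. falciparum, so falling signal marks reduced parasite growth. Infected erythrocytes were at 2% hematocrit and 0.1% parasitemia (final) in Albumax-supplemented RPMI 1640.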
SARS PLpro yeast = blocks SARS-CoV papain-like protease in a yeast assay. actives 0.19% (n = 330,000). S. cerevisiae expressing SARS-CoV PLpro, growth rescue. Potency, µM (highest dose often 32.9 µM), for inactives: at the highest dose activity, positive = growth rescue, actives largely listed as activators; calls by dose curve; note: 0% is about no effect; nearly all actives have a fitted effect of over 55% in size
The depositor's hits bear a star; ? = inconclusive; · = no result given; [ ] = dose if it differs, or a comment. Unless noted, calls come from the whole dose curve; as a rule, active = well fitted curve in the direction sought with a large enough effect; inconclusive = small, poorly fitted or top-dose-only effect, or another doubt; inactive = no such curve, though single readings can be large; an effect the other way counts as inactive or inconclusive. Potency is the fitted concentration of half-maximal effect.

SMILES	Pf growth 96h	AMA1-RON2 inh	Pf growth 48h	SARS PLpro yeast
N#Cc1ccc2c(c1)C[C@]1(CCCCN3C(=O)c4ccccc4C3=O)Oc3c(c(=O)oc4ccc(F)cc34)C2O1	?	·	1.9µM*	-13%[6.58 µM]
CCC(COC(=O)Nc1cccc(C)c1C)NC(=O)OCC(C)C (stereo not drawn)	?	0%	4%	-1%
Cc1cccc(C(=O)NCCN2CCCC2)c1	1%	3%	·	0%
CCCn1c(C(C)Nc2nc(-c3cccc(Br)c3)cs2)nc2ccccc21 (stereo not drawn)	?	15%	-10%	-3%
COC(=O)C1C(O)=C(C=Nc2ccc3ccccc3c2)C(=O)CC1(C)C (stereo not drawn)	-6%	12%	0%	-5%
Cc1ccc(C(=O)N2CCC(C(=O)NC3CCCCCC3)CC2)cc1	?	-1%	?	-1%
NC(=O)C1(N2CCCCC2)CCN(c2ccc3nnc(-c4ccccc4)n3n2)CC1	30%	3%	·	6%
CCN1CCN(c2cc(C)c3cc(NC(=O)c4ccc(OC)c(OC)c4)ccc3n2)CC1	-9%	-5%	·	4%
CCOCCN1CCN(c2c(CC)c(C)nc3cc(-c4cc(OC)cc(OC)c4)nn23)CC1	9%	0%	1.5µM*	-34%
CCN(CC(=O)Nc1cccc(C(C)=O)c1)S(=O)(=O)c1ccccc1	9.3µM*	-1%	?	-1%
O=C(CSc1n[nH]c(-c2ccccn2)n1)Nc1ccccc1F	10µM*	?	-11%	-2%
O=C1c2ccccc2C(c2nnnn2Cc2ccccc2)N1CCc1ccccc1F (stereo not drawn)	·	5%	·	·
CN1CCN(CC(=O)Nc2ccc(Oc3ccccc3)cc2)CC1	31%	10%	?	0%
CN(CC(=O)Nc1cccc(F)c1)CC(=O)Nc1cccc(S(=O)(=O)N(C)c2ccccc2)c1	·	-8%	·	·
COc1ccc(/C=C/C(=O)NC(C)C)cc1Br	?	4%	?	-2%
CCN(C(=O)CSc1ccc2ccccc2c1)C1CCS(=O)(=O)C1 (stereo not drawn)	33%	13%[11.6 µM]	30%	-16%
COc1cc(NC(=O)c2cc(C(C)C)on2)c(OC)cc1Cl	-11%	-4%	13µM*	-19%
Cc1ccc(NC(=O)C2CCCCC2)cc1C	31%	-3%	?	5%
CCCn1ncc(CN2CCC(C(=O)Nc3cccc(-c4cccc(F)c4)c3)CC2)c1C	?	-1%	7.4µM*	2%
CCOc1ccc(/C=N/NC2=NCCCCC2)cc1	17%	-14%	30%	-2%
COc1cc2c(cc1OC)-c1c(OC)c(OC)cc3c1C(C2)N(C)CC3 (stereo not drawn)	126%	-1%	4.1µM*	3%
Cc1nc2ccccc2c(C)c1CC(=O)N(CC(C)C)c1c(N)n(Cc2ccccc2)c(=O)[nH]c1=O	12µM*	-11%	?	4%
CCC(=O)N1CCc2cc(Br)cc(S(=O)(=O)CCC(=O)NCCOC)c21	·	-6%	·	-1%
Cc1[nH]cnc1C(=O)N/N=C/c1ccc([N+](=O)[O-])s1	1.9µM*	63%	?	-2%
Cn1c(NC(=O)C[n+]2cc(-c3ccc(F)cc3)n3c2CCC3)cc(=O)n(C)c1=O	0.59µM*	20%[2.32 µM]	3.7µM*	0%
SMILES	Pf growth 96h	AMA1-RON2 inh	Pf growth 48h	SARS PLpro yeast
Clc1cccc(N/N=C/c2ccncc2)c1	-20%	-18%	2.6µM*	-66%
COc1cc2cc(CN(Cc3nnnn3C3CCCC3)C3CCCC3)c(=O)[nH]c2cc1OC	-32%	·	6%	4%
Cc1cccn2c(=O)c(C(=O)NC3CCCCC3C)c(O)nc12 (stereo not drawn)	?	28%	13µM*	-6%
COc1cc(CN2CCN(Cc3ccco3)CC2)cc(OC)c1	2.1µM*	20%	25%	0%
Cc1ccc(N/C=C2\C(=O)N(c3ccc(F)cc3F)C(c3cccnc3)S2(=O)=O)cc1 (stereo not drawn)	8%	15%	?	-3%
CN1C(=O)N(C)C(=O)C2(Cc3cc(NC(=O)c4ccc(F)cc4)ccc3N3CCCC32)C1=O (stereo not drawn)	15µM*	-6%	?	0%
Cc1cc(S(=O)(=O)N2CCCOC2CNC(=O)C(=O)NCCc2ccco2)ccc1F (stereo not drawn)	8.3µM*	10%	-12%	-4%
CCOC(=O)C1=C(C)NC(=O)NC1c1cn(-c2ccccc2)nc1-c1cccs1 (stereo not drawn)	?	-2%	?	-2%
COc1ccc(Cc2nc(C(=O)Nc3ccc(OC)cc3)cs2)cc1	·	5%	4%	-24%
CCCC1Cc2c(sc3nc(SC)nc(N)c23)CO1 (stereo not drawn)	112%	-23%	-13%	-5%
Cc1ccccc1Cc1c(C)nc2c(C(=O)N3CCN(Cc4ccc5c(c4)OCO5)CC3)cnn2c1C	·	-22%	·	·
COc1ccccc1N(C(=O)c1snc(C(N)=O)c1N)C(C(=O)NC1CCCC1)c1ccc(N(C)C)cc1 (stereo not drawn)	5%	-21%	13µM*	7%
CCOC(=O)C1=C(C)N=C2SC(C)C(=O)N2C1c1ccc(OC(C)=O)c(OC)c1 (stereo not drawn)	-25%	-3%	?	-16%
COc1ccc(OCC(=O)Nc2cc(-c3nn(C)c(=O)c4ccccc34)ccc2N2CCOCC2)cc1	5.9µM*	-14%	?	0%
O=C(CCS(=O)(=O)c1ccccc1)Nc1nc2cc3c(cc2s1)OCCO3	5.2µM*	-13%	-36%	2%
COc1cc2c(cc1OC)CN(C(=O)CC1CC3CCC1C3)CC2 (stereo not drawn)	2.6µM*	4%	?	5%
Cc1sc2ncnc(N3CCC(C(=O)Nc4ccc(Cl)c(Cl)c4)CC3)c2c1C	?	25%	13µM*	-8%
Cc1nc(-c2ccc(F)cc2)c(CC(=O)N2CCN(S(=O)(=O)c3cccc([N+](=O)[O-])c3)CC2)s1	12µM*	-22%	9.3µM*	3%
CCCCc1cc(=O)oc2cc(C)cc(OCC(=O)Nc3cccnc3)c12	0.52µM*	-2%	0.47µM*	-2%
CCOc1ccc2nc(NC(=O)CS(=O)(=O)c3ccc(C)cc3)sc2c1	12%	44%	·	-1%
COc1ccc(-c2nc(Cn3c(SCc4cccc(F)c4)nc4ccncc43)c(C)o2)cc1OC	-13%	?	12µM*	1%
O=C1CC(=O)Nc2cc(S(=O)(=O)NCc3cccs3)ccc2N1	36%	-4%	18%	-6%
CCCCCCCCCCCCCCCC[n+]1cccc2ccccc21	?	-2%	0.83µM*	-96%
COc1cccc(NC(=O)CSc2nc3c(c(=O)n2C)SC(C)C3)c1 (stereo not drawn)	9.3µM*	-2%	12µM*	-15%
CC(=O)OCC(OC(C)=O)C(OC(C)=O)C(OC(C)=O)C(=O)Nc1ccccc1 (stereo not drawn)	8%	-9%	8%	0%
O=C(Nc1nc2c(s1)CN(Cc1ccccc1)CC2)c1cccc(S(=O)(=O)N2CCc3ccccc32)c1	8.3µM*	8%	?	9%
CC(NC(=O)c1ccc(S(C)(=O)=O)cc1)c1cccc2ccccc12 (stereo not drawn)	21%	3%	?	-3%
CSc1cc(-c2ccncc2)nc(-c2ccc(Cl)cc2)c1	15µM*	18%	·	-4%
